Data as given in PubChem BioAssay.
Unmarked numbers belong to inactive results. For some assays here: Measured potencies and affinities stand elsewhere. Active and inactive are the calls of the source. Unless noted, how the calls were made is not given here.

Assays:
[1] = antimalarial activity against Dd2 strain (AID 2302;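 active means growth inhibition above 50% at the single 2 µM test dose, taken to imply half-maximal potency below 2 µM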;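 further: 0% = DMSO untreated growth and 100% = chloroquine plus artemisinin killed control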); conditions: P. falciparum Dd2 in RBCs, LDH growth readout, 72 h; at 2 µM; stronger effect = higher value
[2] = HepG2 cytotoxicity, primary screen, cytotoxicity control for P. falciparum antimalarial project, cell-based, ATP luminescence (AID 2303;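 active means inhibition above 50%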;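 further: 0% = DMSO wells and 100% = digitonin-killed cells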); conditions: HepG2 viability, 24-48 h, at 10 µM, stronger effect = higher value
[3] = biological target: L-lactate dehydrogenase (Plasmodium falciparum (isolate CDC / Honduras)) (UniProt Q27743); assay: PfLDH activity inhibition – cell lysate, 3D7 strain, counter-screen for P. falciparum growth inhibition project (AID 2304);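 further: 0% = vehicle and 100% = reference inhibitor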; conditions: P. falciparum 3D7 crude extract, LDH APAD/NBT absorbance; at 2 µM; stronger effect = higher value
L-lactate dehydrogenase (Plasmodium falciparum (isolate CDC / Honduras)), sequence (Q27743 whole entry, looked up): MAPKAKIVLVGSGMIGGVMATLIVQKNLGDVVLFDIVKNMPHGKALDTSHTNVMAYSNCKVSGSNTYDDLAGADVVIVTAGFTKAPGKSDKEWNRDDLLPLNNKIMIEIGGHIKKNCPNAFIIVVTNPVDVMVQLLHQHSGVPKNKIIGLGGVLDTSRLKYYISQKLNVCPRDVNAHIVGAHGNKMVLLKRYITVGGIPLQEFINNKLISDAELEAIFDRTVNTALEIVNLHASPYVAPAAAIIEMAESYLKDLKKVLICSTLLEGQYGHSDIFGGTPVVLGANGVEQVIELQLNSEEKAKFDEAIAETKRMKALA

[4] = inhibition of 3D7 malaria parasite growth – strain 3D7 (AID 2306);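 further: 0% = DMSO wells and 100% = chloroquine plus artemisinin control wells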; conditions: P. falciparum 3D7 erythrocytic growth, LDH absorbance, 72 h; at 2 µM; stronger effect = higher value
[5] = biological target: Calcium-dependent protein kinase 1 (Plasmodium falciparum (isolate 3D7)) (UniProt P62344); assay: PfCDPK1 kinase inhibitors, biochemical, TCAMS library (AID 1159585; cut-off not given, nearly all actives have IC50 up to about 0.98 µM;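 further: inhibitors leave more ATP so luminescence rises with inhibition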); conditions: recombinant PfCDPK1, Kinase-Glo ATP depletion luminescence
Calcium-dependent protein kinase 1 (Plasmodium falciparum (isolate 3D7)), sequence (P62344 whole entry, looked up): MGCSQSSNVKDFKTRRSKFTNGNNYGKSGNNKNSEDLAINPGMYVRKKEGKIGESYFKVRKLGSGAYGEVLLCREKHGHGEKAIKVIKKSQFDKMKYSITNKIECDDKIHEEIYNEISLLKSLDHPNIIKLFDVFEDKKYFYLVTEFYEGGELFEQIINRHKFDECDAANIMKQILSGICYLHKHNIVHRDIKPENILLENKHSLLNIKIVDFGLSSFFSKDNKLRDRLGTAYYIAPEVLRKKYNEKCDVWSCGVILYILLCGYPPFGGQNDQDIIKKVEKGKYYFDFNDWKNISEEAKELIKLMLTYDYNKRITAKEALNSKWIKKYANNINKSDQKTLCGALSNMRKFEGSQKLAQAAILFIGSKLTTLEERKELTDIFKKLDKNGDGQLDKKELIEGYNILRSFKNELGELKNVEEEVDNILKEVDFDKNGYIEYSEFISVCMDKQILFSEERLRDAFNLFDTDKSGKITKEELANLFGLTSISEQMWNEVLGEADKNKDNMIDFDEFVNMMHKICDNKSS

[6] = biological target: Plasmodium falciparum protein kinase 6 (PK6, PF3D7_1337100) (UniProt Q8IDW1); assay: PfPK6 kinase inhibitors, biochemical, TCAMS library (AID 1159586); conditions: recombinant PfPK6, Kinase-Glo ATP depletion luminescence
Plasmodium falciparum protein kinase 6 (PK6, PF3D7_1337100), sequence (Q8IDW1 1-305): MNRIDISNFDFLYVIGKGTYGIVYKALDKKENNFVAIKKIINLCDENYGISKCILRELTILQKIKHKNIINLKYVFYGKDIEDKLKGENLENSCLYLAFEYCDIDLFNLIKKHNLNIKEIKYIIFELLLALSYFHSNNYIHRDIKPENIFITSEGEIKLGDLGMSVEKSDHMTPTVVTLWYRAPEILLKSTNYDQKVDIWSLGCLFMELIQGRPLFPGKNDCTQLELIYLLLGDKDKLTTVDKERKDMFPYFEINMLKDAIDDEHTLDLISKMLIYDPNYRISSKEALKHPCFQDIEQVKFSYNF

[7] = biological target: Protein kinase 7 (PK7), Plasmodium falciparum 3D7 (PF3D7_0213400) (UniProt Q7YTF7); assay: inhibition of Plasmodium PK7 catalytic activity – biochemical, TCAMS antimalarial set, Kinase-Glo luminescence (AID 1159587); conditions: recombinant PfPK7, Kinase-Glo ATP depletion luminescence
Protein kinase 7 (PK7), Plasmodium falciparum 3D7 (PF3D7_0213400), sequence (Q7YTF7 1-343): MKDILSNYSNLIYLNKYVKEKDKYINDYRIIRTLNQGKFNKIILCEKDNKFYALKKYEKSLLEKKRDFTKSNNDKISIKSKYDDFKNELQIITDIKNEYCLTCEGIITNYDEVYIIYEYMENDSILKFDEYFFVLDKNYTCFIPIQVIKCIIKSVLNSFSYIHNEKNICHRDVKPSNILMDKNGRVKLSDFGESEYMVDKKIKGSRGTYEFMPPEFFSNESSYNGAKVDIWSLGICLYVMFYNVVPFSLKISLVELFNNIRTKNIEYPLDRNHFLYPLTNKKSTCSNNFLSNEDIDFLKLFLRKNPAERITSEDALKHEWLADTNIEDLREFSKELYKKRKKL

[8] = biological target: Calcium-dependent protein kinase 4 (Plasmodium falciparum (isolate 3D7)) (UniProt Q8IBS5); assay: PfCDPK4 kinase inhibitors, biochemical, TCAMS library (AID 1159588; cut-off not given, nearly all actives have IC50 up to about 0.91 µM); conditions: recombinant PfCDPK4, Kinase-Glo ATP depletion luminescence
Calcium-dependent protein kinase 4 (Plasmodium falciparum (isolate 3D7)), sequence (Q8IBS5 whole entry, looked up): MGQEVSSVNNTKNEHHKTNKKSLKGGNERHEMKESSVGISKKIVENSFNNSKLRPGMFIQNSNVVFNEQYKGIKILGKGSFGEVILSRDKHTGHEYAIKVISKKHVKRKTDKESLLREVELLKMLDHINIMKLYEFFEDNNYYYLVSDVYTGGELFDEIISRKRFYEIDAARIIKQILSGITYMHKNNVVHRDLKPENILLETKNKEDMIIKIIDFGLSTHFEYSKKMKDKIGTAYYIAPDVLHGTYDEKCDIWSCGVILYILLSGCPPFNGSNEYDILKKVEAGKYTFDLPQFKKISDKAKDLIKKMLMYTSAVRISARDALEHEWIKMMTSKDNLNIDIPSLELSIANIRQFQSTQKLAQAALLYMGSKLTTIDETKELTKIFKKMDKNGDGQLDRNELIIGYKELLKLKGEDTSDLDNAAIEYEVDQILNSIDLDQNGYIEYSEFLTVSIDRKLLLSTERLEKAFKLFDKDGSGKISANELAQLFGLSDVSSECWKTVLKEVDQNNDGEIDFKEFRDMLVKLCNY

SMILES	growth inhibition [1]	inhibition [2]	inhibition [3]	growth inhibition [4]	outcome [5]	outcome [6]	outcome [7]	outcome [8]
NC1CCN(Cc2cccc(-c3csc(-c4nc5ccccc5[nH]4)c3)c2)C1 (stereo not given)	10%	10%	2%	99% (active)	inactive	inactive	inactive	inactive
CS(=O)(=O)c1cccc(-c2cnc3[nH]cc(-c4ccc(CCC(=O)O)cc4)c3c2)c1	99% (active)	1%	-6%	97% (active)	inactive	inactive	inactive	inactive
CC(C)NCC(=O)Nc1cccc(C(=O)Nc2cccc(C(F)(F)F)c2)c1	89% (active)	6%	4%	97% (active)	inactive	inactive	inactive	inactive
NC(=O)c1ccccc1OCC(=O)Nc1ccc(-c2cccc(-c3nc4ccc(C(F)(F)F)cc4[nH]3)c2)cc1	11%	51% (active)	-8%	100% (active)	inactive	inactive	inactive	inactive
Cc1ccc(C(C)C)c(Oc2cnc(NC(CO)c3ccccc3)nc2N)c1 (stereo not given)	0%	27%	4%	95% (active)	inactive	inactive	inactive	inactive
O=C(Nc1cccc(-c2nn3ncccc3c2-c2ccnc(Nc3cccnc3)n2)c1)c1c(F)cccc1F	70% (active)	5%	-2%	96% (active)	inactive	inactive	inactive	inactive
CN(C)CCOc1ccc(-c2cc(-c3ccc(Cl)c(O)c3)c(-c3ccncc3)[nH]2)cc1	92% (active)	54% (active)	5%	98% (active)	inactive	inactive	inactive	inactive
Oc1ccccc1N1CCN(c2ccc(-c3nc4ccccc4[nH]3)cn2)CC1	50% (active)	-12%	-2%	97% (active)	inactive	inactive	inactive	inactive
O=C(NCC1CCN(Cc2cccc(C(F)(F)F)c2)C1)c1cc(-c2cccc(C(F)(F)F)c2)cs1 (stereo not given)	74% (active)	35%	-2%	100% (active)	inactive	inactive	inactive	inactive
COc1ccc2nc(SC(C)C(=O)c3c[nH]c4ccccc34)[nH]c2c1 (stereo not given)	98% (active)	-3%	0%	100% (active)	inactive	inactive	inactive	inactive
CCCCCN1CCCC(CNS(=O)(=O)c2cccc(C(=O)Nc3ccc(C(F)(F)F)cc3)c2)C1 (stereo not given)	2%	27%	4%	96% (active)	inactive	inactive	inactive	inactive
CC(=O)c1cc(N2CCOCC2)ccc1N	43%	7%	3%	91% (active)	inactive	inactive	inactive	inactive
O=C(NC1CCN(Cc2ccc3c(c2)OCCO3)CC1)c1ccc(-c2cccc(Cl)c2)s1	9%	46%	-5%	93% (active)	inactive	inactive	inactive	inactive
O=C(CCc1cnc[nH]1)Nc1cccc(-c2cccc(-c3nc4ccccc4[nH]3)c2)c1	25%	8%	3%	101% (active)	inactive	inactive	inactive	inactive
COc1cccc(C(=O)Nc2nc3c(s2)CCN(Cc2ccccc2N2CCNCC2)CC3)c1	11%	7%	-6%	89% (active)	inactive	inactive	inactive	inactive
c1ccc(CCNc2nc(NCC(c3ccccc3)c3ccccc3)c3[nH]cnc3n2)cc1	95% (active)	9%	-1%	100% (active)	inactive	inactive	inactive	inactive
CN1CCN(c2cccc(-c3nnc(-c4ccc(OCC(=O)NCc5cccc(C(F)(F)F)c5)c([N+](=O)[O-])c4)o3)c2)CC1	72% (active)	25%	2%	90% (active)	inactive	inactive	inactive	inactive
Cc1cc(N[C@@H](Cc2ccccc2)C(=O)NCc2cccs2)nc(Nc2ccccc2)n1	36%	3%	-2%	96% (active)	inactive	inactive	inactive	inactive
O=C(NCc1cccc(C(F)(F)F)c1)c1ccc(-c2nc3cc(F)c(F)cc3[nH]2)cc1	7%	-1%	4%	97% (active)	inactive	inactive	inactive	inactive
CO/C(=C\C=C\c1cc2cc(Cl)c(Cl)cc2[nH]1)C(=O)NCCCN1CCN(c2cccc(OC)c2)CC1	93% (active)	61% (active)	0%	100% (active)	inactive	inactive	inactive	inactive

SMILES	growth inhibition [1]	inhibition [2]	inhibition [3]	growth inhibition [4]	outcome [5]	outcome [6]	outcome [7]	outcome [8]
CC(=O)Nc1ccc2[nH]cc(C3CCN(CCC4CCN(C(=O)/C=C/c5ccc(Cl)c(Cl)c5)CC4)CC3)c2n1	80% (active)	16%	1%	101% (active)	inactive	inactive	inactive	inactive
O=C(N[C@@H](CC1CCCCC1)C(=O)NC1CCCc2ccccc21)c1ccc(O)c(-c2cccc([N+](=O)[O-])c2)c1 (stereo not given in full)	98% (active)	-12%	1%	99% (active)	inactive	inactive	inactive	inactive
COc1ccc(S(=O)(=O)N2CCC3(CC2)OCC(=O)NC3c2ccc(Cl)c(Cl)c2)cc1 (stereo not given)	44%	-4%	-2%	91% (active)	inactive	inactive	inactive	inactive
CCOCn1c(-c2ccccc2)cc2c3c(N)nc(N)nc3ccc21	66% (active)	62% (active)	-4%	91% (active)	inactive	inactive	inactive	inactive
CC(C)C[C@H]1c2[nH]c3ccc(Cl)cc3c2CCN1C(=O)CCc1ccccc1	81% (active)	-2%	6%	95% (active)	inactive	inactive	inactive	inactive
Cc1cc(N[C@@H](CC(C)C)C(=O)NCc2cccs2)nc(NCCc2ccc(F)cc2)n1	59% (active)	20%	-2%	100% (active)	inactive	inactive	inactive	inactive
COC(=O)c1cccc(CNCc2cccc(-c3ccc(-c4nc5c(C)cccc5[nH]4)cc3)c2)c1	52% (active)	3%	2%	102% (active)	inactive	inactive	inactive	inactive
O=C(C=Cc1ccc(Cl)c(Cl)c1)NCCCCCN1CCC(CCCNC(=O)c2ccc3c(c2)OCO3)CC1	64% (active)	38%	-5%	98% (active)	inactive	inactive	inactive	inactive
O=C(Nc1ccc(-c2ccccc2)cc1)Nc1cccc(Cn2cnc(N3CCCNCC3)cc2=O)c1	13%	8%	4%	88% (active)	inactive	inactive	inactive	inactive
COc1ccc(C(=O)NC(c2ccc(Cl)cc2Cl)c2cc(Cl)c3cccnc3c2O)cc1 (stereo not given)	48%	46%	2%	84% (active)	inactive	inactive	inactive	inactive
O=S(=O)(NCCN1CCCC1)c1cccc(-c2ccc(CNCc3ccccc3)cc2)c1	41%	54% (active)	-8%	95% (active)	inactive	inactive	inactive	inactive
N#CN1CC[C@H](CS(=O)(=O)c2cccc(Br)c2)C1	74% (active)	8%	-2%	88% (active)	inactive	inactive	inactive	inactive
O=C(C=Cc1ccc(Cl)c(Cl)c1)NCCCCCN1CCC(CCNS(=O)(=O)c2ccc(F)cc2)CC1	-5%	36%	2%	88% (active)	inactive	inactive	inactive	inactive
N#Cc1ccc(-c2ccc(C(=O)NCCCCN3CC=C(c4ccc5c(c4OCC4CC4)CCCC5)CC3)cc2)cc1	83% (active)	22%	4%	100% (active)	inactive	inactive	inactive	inactive
NC(=O)c1cccc(C(=O)Nc2cccc(-c3csc(-c4nc5ccccc5[nH]4)c3)c2)c1	92% (active)	16%	0%	101% (active)	inactive	inactive	inactive	inactive
OCCCCCCN=Cc1[nH]c(=S)sc1O	1%	7%	4%	91% (active)	inactive	inactive	inactive	inactive
Cc1cc(C2CCN(CCCCNC(=O)c3ccc(-c4ccc(C#N)cc4)cc3)CC2)c(C)cc1OCCO	68% (active)	20%	2%	96% (active)	inactive	inactive	inactive	inactive
O=C(Nc1cn(-c2ccc(OCc3cccc(F)c3)c(Cl)c2)c2ncncc12)c1ccncc1	81% (active)	13%	0%	100% (active)	inactive	inactive	inactive	inactive
Cc1ccccc1Nc1nc(NCCCO)c2ccccc2n1	50% (active)	-1%	-5%	83% (active)	inactive	inactive	inactive	inactive
CS(=O)(=O)CCNCc1cccc(-c2ccc3c(Nc4ccc(Oc5ccccc5)cc4)ccnc3c2)c1	96% (active)	18%	6%	101% (active)	inactive	inactive	inactive	inactive
